Results from PubChem BioAssay.
For some assays here: Potency and affinity values are given separately. The source made the active and inactive calls. Unless noted, no rule for the calls is given here.

Tests used:
[1] = antimalarial activity against Dd2 strain (AID 2302;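 active = growth inhibition above 50% at the single 2 µM test dose, taken to imply half-maximal potency below 2 µM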;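 also: 0% = DMSO untreated growth and 100% = chloroquine plus artemisinin killed control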); settings: P. falciparum Dd2 in RBCs, LDH growth readout, 72 h; at 2 µM; hits give high values
[2] = human hepatoma cell viability loss – ATP luminescence, cytotoxicity control for P. falciparum antimalarial project, primary screen (AID 2303;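 active = inhibition above 50%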;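 also: 0% = DMSO wells and 100% = digitonin-killed cells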); settings: HepG2 viability, 24-48 h, at 10 µM, hits give high values
[3] = target: L-lactate dehydrogenase (Plasmodium falciparum (isolate CDC / Honduras)) (UniProt Q27743); experiment: PfLDH activity inhibition – cell lysate, 3D7 strain, counter-screen for P. falciparum growth inhibition project (AID 2304);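 also: 0% = vehicle and 100% = reference inhibitor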; settings: P. falciparum 3D7 crude extract, LDH APAD/NBT absorbance; at 2 µM; hits give high values
[4] = inhibition of 3D7 malaria parasite growth – strain 3D7 (AID 2306);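 also: 0% = DMSO wells and 100% = chloroquine plus artemisinin control wells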; settings: P. falciparum 3D7 erythrocytic growth, LDH absorbance, 72 h; at 2 µM; hits give high values
[5] = target: Calcium-dependent protein kinase 1 (Plasmodium falciparum (isolate 3D7)) (UniProt P62344); experiment: PfCDPK1 kinase inhibitors, biochemical, TCAMS library (AID 1159585; cut-off not given, nearly all actives have IC50 up to about 0.98 µM;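 also: inhibitors leave more ATP so luminescence rises with inhibition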); settings: recombinant PfCDPK1, Kinase-Glo ATP depletion luminescence
[6] = target: Plasmodium falciparum protein kinase 6 (PK6, PF3D7_1337100) (UniProt Q8IDW1); experiment: PfPK6 kinase inhibitors, biochemical, TCAMS library (AID 1159586); settings: recombinant PfPK6, Kinase-Glo ATP depletion luminescence
[7] = target: Protein kinase 7 (PK7), Plasmodium falciparum 3D7 (PF3D7_0213400) (UniProt Q7YTF7); experiment: inhibition of Plasmodium PK7 catalytic activity – biochemical, TCAMS antimalarial set, Kinase-Glo luminescence (AID 1159587); settings: recombinant PfPK7, Kinase-Glo ATP depletion luminescence
[8] = target: Calcium-dependent protein kinase 4 (Plasmodium falciparum (isolate 3D7)) (UniProt Q8IBS5); experiment: PfCDPK4 kinase inhibitors, biochemical, TCAMS library (AID 1159588; cut-off not given, nearly all actives have IC50 up to about 0.91 µM); settings: recombinant PfCDPK4, Kinase-Glo ATP depletion luminescence
Calcium-dependent protein kinase 4 (Plasmodium falciparum (isolate 3D7)), sequence (Q8IBS5 whole entry, looked up): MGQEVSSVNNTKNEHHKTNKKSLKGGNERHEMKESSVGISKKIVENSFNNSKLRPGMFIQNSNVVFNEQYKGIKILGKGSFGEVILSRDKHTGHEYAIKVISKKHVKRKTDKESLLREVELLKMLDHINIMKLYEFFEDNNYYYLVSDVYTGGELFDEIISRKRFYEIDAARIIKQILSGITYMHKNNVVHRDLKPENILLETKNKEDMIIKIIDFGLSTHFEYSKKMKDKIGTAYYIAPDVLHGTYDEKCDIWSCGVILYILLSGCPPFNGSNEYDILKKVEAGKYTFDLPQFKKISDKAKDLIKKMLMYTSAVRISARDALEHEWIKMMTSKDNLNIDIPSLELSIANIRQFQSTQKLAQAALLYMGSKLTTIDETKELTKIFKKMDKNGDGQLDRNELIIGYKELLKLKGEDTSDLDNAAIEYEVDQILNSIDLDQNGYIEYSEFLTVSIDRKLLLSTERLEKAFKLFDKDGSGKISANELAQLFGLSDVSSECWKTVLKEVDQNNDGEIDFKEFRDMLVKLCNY

Protein kinase 7 (PK7), Plasmodium falciparum 3D7 (PF3D7_0213400), sequence (Q7YTF7 1-343): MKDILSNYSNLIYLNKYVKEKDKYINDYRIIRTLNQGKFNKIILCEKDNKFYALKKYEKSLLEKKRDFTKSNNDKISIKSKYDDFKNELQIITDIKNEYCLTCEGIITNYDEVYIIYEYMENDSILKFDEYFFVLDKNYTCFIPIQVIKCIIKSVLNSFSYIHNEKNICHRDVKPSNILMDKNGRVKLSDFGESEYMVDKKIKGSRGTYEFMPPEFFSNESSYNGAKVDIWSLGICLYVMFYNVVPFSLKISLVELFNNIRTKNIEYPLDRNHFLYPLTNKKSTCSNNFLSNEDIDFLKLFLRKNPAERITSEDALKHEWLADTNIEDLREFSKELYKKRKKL
L-lactate dehydrogenase (Plasmodium falciparum (isolate CDC / Honduras)), sequence (Q27743 whole entry, looked up): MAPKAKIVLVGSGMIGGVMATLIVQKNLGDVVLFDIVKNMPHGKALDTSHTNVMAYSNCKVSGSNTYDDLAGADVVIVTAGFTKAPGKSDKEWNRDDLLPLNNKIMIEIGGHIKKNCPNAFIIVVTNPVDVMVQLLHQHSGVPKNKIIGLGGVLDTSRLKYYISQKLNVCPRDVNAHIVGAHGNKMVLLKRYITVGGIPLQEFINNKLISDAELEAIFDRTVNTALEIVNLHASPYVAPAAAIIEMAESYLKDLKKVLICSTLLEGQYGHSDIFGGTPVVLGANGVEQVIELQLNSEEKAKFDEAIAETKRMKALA
Calcium-dependent protein kinase 1 (Plasmodium falciparum (isolate 3D7)), sequence (P62344 whole entry, looked up): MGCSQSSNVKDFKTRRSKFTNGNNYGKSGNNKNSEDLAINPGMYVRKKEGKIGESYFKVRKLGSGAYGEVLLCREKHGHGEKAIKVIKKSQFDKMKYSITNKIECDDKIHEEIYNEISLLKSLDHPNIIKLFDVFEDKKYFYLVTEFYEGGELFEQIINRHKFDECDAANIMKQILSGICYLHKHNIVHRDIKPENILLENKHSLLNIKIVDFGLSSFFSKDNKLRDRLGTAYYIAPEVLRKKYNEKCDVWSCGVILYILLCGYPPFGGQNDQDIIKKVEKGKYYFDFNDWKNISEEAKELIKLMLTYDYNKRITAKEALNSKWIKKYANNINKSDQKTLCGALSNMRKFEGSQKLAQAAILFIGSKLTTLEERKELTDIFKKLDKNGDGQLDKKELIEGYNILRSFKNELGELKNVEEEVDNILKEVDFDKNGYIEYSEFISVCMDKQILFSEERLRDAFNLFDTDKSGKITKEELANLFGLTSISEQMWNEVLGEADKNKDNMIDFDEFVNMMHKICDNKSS
Plasmodium falciparum protein kinase 6 (PK6, PF3D7_1337100), sequence (Q8IDW1 1-305): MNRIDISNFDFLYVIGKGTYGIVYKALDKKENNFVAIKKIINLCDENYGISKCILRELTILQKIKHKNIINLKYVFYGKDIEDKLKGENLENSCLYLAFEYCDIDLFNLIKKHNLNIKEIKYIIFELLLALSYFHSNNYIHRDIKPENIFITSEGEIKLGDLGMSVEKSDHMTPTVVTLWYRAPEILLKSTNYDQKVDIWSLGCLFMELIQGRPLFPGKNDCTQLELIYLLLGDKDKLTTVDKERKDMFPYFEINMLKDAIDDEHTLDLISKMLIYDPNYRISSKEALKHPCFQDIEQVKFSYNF

O=C(CC1SC(N2N=C(c3cccs3)CC2c2ccccc2)=NC1=O)Nc1ccccc1F (stereo not given)
active: growth inhibition [1] 76% | growth inhibition [4] 87%
inactive: inhibition [2] 9% | inhibition [3] -2% | outcome [5] | outcome [6] | outcome [7] | outcome [8]

CCCNCc1ccc(-c2ccc(CN(C(=O)c3nn(-c4ccccc4)nc3C)C(C)CN(C)C)cc2)nc1 (stereo not given)
active: growth inhibition [1] 95% | growth inhibition [4] 95%
inactive: inhibition [2] 27% | inhibition [3] -8% | outcome [5] | outcome [6] | outcome [7] | outcome [8]

Cc1csc2nc(-c3ccccn3)nc(Nc3ccc4ncsc4c3)c12
inactive: inhibition [2] -3% | inhibition [3] 3% | outcome [5] | outcome [6] | outcome [7] | outcome [8]
active: growth inhibition [1] 91% | growth inhibition [4] 85%

Cc1ccc(/C=C/C(=O)NCCCCCN2CCCN(C(=O)Nc3ccc(Cl)c(Cl)c3)CC2)cc1
active: growth inhibition [4] 95%
inactive: growth inhibition [1] 1% | inhibition [2] 24% | inhibition [3] 2% | outcome [5] | outcome [6] | outcome [7] | outcome [8]

O=C(CCCCCNC(=O)c1ccc(O)c(-c2ccc(Cl)c(Cl)c2)c1)NC1CCCc2ccccc21 (stereo not given)
active: growth inhibition [4] 97%
inactive: growth inhibition [1] 13% | inhibition [2] -7% | inhibition [3] -6% | outcome [5] | outcome [6] | outcome [7] | outcome [8]

CCOC(=O)c1ccc2nc(-c3ccc(C(=O)NC4CCN(Cc5ccccc5)CC4)s3)[nH]c2c1
inactive: inhibition [2] 32% | inhibition [3] -2% | outcome [5] | outcome [6] | outcome [7] | outcome [8]
active: growth inhibition [1] 95% | growth inhibition [4] 100%

O=C(Cc1cccnc1)N(Cc1ccc(-c2ccc(CNCc3cccnc3)cn2)cc1)C1CCN(Cc2ccccc2)CC1
active: growth inhibition [4] 93%
inactive: growth inhibition [1] 6% | inhibition [2] 8% | inhibition [3] -3% | outcome [5] | outcome [6] | outcome [7] | outcome [8]

CC(C)(C)OC(=O)/C=C(\C(=O)OCc1ccc([N+](=O)[O-])cc1)c1csc(NC(c2ccccc2)(c2ccccc2)c2ccccc2)n1
inactive: inhibition [2] 2% | inhibition [3] 3% | outcome [5] | outcome [6] | outcome [7] | outcome [8]
active: growth inhibition [1] 97% | growth inhibition [4] 96%

Cc1[nH]c(C)c(-c2ccc(Oc3ccc(O)cc3)cc2)c(=O)c1Cl
active: growth inhibition [1] 87% | growth inhibition [4] 91%
inactive: inhibition [2] -2% | inhibition [3] -3% | outcome [5] | outcome [6] | outcome [7] | outcome [8]

Cc1[nH]c(C)c(-c2ccc(Br)cc2)c(=O)c1Cl
active: growth inhibition [1] 77% | growth inhibition [4] 94%
inactive: inhibition [2] 22% | inhibition [3] -2% | outcome [5] | outcome [6] | outcome [7] | outcome [8]

O=c1cc(NCCCNCc2ccc(C(F)(F)F)cc2F)[nH]c2ccccc12
active: growth inhibition [4] 93%
inactive: growth inhibition [1] 48% | inhibition [2] 1% | inhibition [3] 8% | outcome [5] | outcome [6] | outcome [7] | outcome [8]

c1cc(CNCC2CCCO2)cc(-c2cccc(-c3nc4ccccc4[nH]3)c2)c1 (stereo not given)
inactive: growth inhibition [1] 7% | inhibition [2] 15% | inhibition [3] 3% | outcome [5] | outcome [6] | outcome [7] | outcome [8]
active: growth inhibition [4] 100%

CCCCSc1ccc2nc(-c3c[nH]c4ccc(C#N)cc34)cn2c1
inactive: growth inhibition [1] 37% | inhibition [2] 3% | inhibition [3] 3% | outcome [5] | outcome [6] | outcome [7] | outcome [8]
active: growth inhibition [4] 94%

OC(CN1CCN(Cc2ccccc2)CC1)Cn1c(-c2ccccc2)c(-c2ccccc2)c2ccccc21 (stereo not given)
active: growth inhibition [1] 97% | growth inhibition [4] 98%
inactive: inhibition [2] -3% | inhibition [3] -3% | outcome [5] | outcome [6] | outcome [7] | outcome [8]

CCN(CC)CCN(Cc1ccc(-c2ccc(C(F)(F)F)cc2)cc1)C(=O)Cn1c(CCc2cccc(F)c2F)cc(=O)c2c1CCCC2
active: growth inhibition [1] 95% | inhibition [2] 93% | growth inhibition [4] 100%
inactive: inhibition [3] 1% | outcome [5] | outcome [6] | outcome [7] | outcome [8]

CCOc1cc(C2C(C(=O)OC(C)C)=C(C)NC3=C2C(=O)CC(c2ccc(Cl)cc2)C3)ccc1OC(C)=O (stereo not given)
active: growth inhibition [4] 90%
inactive: growth inhibition [1] 20% | inhibition [2] 16% | inhibition [3] -3% | outcome [5] | outcome [6] | outcome [7] | outcome [8]

c1ccc(-c2[nH]ncc2Nc2ccnc3ccccc23)nc1
inactive: inhibition [2] 36% | inhibition [3] 1% | outcome [5] | outcome [6] | outcome [7] | outcome [8]
active: growth inhibition [1] 98% | growth inhibition [4] 100%

Cc1nc2nc(N)nc(N)c2c(C)c1Cc1cccc(C#N)c1
active: inhibition [2] 64% | growth inhibition [4] 97%
inactive: growth inhibition [1] 1% | inhibition [3] 1% | outcome [5] | outcome [6] | outcome [7] | outcome [8]

COC(=O)c1cccc(CNCc2cccc(-c3cccc(-c4nc5ccccc5[nH]4)c3)c2)c1
active: growth inhibition [1] 58% | growth inhibition [4] 95%
inactive: inhibition [2] 3% | inhibition [3] -3% | outcome [5] | outcome [6] | outcome [7] | outcome [8]

Cc1ccc2nc(C)n(C3CCN(C(=O)Cc4ccc(F)c(F)c4)CC3)c2c1
inactive: inhibition [2] 4% | inhibition [3] 0% | outcome [5] | outcome [6] | outcome [7] | outcome [8]
active: growth inhibition [1] 100% | growth inhibition [4] 100%

O=C(Nc1ccc(Cl)c(Cl)c1)N1CCC(CNCc2cccc([N+](=O)[O-])c2)CC1
active: growth inhibition [4] 98%
inactive: growth inhibition [1] 6% | inhibition [2] 13% | inhibition [3] 2% | outcome [5] | outcome [6] | outcome [7] | outcome [8]

CN1CCC(N(Cc2ccc(-c3ccc(C(F)(F)F)cc3)cc2)C(=O)Cn2c(SCc3cccc(F)c3F)cc(=O)c3c2CCC3)CC1
active: growth inhibition [1] 83% | inhibition [2] 50% | growth inhibition [4] 89%
inactive: inhibition [3] 1% | outcome [5] | outcome [6] | outcome [7] | outcome [8]

O=C(Nc1ccc2ccccc2c1)N1CCC(NCc2cccc([N+](=O)[O-])c2)CC1
inactive: growth inhibition [1] -3% | inhibition [2] -1% | inhibition [3] 2% | outcome [5] | outcome [6] | outcome [7] | outcome [8]
active: growth inhibition [4] 98%

Fc1ccc2nc(-c3ccc(-c4ccc(CNCC5CCCO5)cc4)s3)[nH]c2c1 (stereo not given)
active: growth inhibition [1] 99% | growth inhibition [4] 100%
inactive: inhibition [2] 30% | inhibition [3] -2% | outcome [5] | outcome [6] | outcome [7] | outcome [8]

CN(C)C(CNC(=O)c1cc(-c2ccncc2)c(-c2ccc(NC(=O)Nc3ccccc3)cc2)o1)c1ccccc1 (stereo not given)
inactive: inhibition [2] 19% | inhibition [3] 4% | outcome [5] | outcome [6] | outcome [7] | outcome [8]
active: growth inhibition [1] 96% | growth inhibition [4] 101%

CC(CC(=O)NCC1(c2ccc(F)cc2Cl)CCOCC1)C(=O)c1ccc(Cl)cc1 (stereo not given)
inactive: inhibition [2] 6% | inhibition [3] 2% | outcome [5] | outcome [6] | outcome [7] | outcome [8]
active: growth inhibition [1] 91% | growth inhibition [4] 99%

COc1ccc(Nc2nc(N3CCCC3)c3ccccc3n2)cc1
inactive: inhibition [2] 40% | inhibition [3] 2% | outcome [5] | outcome [6] | outcome [7] | outcome [8]
active: growth inhibition [1] 98% | growth inhibition [4] 102%

O=C(Nc1cccc(-c2cccc(-c3nc4ccccc4[nH]3)c2)c1)Nc1ccc(F)c(F)c1F
inactive: inhibition [3] -1% | outcome [5] | outcome [6] | outcome [7] | outcome [8]
active: growth inhibition [1] 95% | inhibition [2] 78% | growth inhibition [4] 98%

Cc1cc2ccccc2c(CON2C(N)=NC(N)=NC2(C)C)c1C
active: inhibition [2] 65% | growth inhibition [4] 93%
inactive: growth inhibition [1] 31% | inhibition [3] -3% | outcome [5] | outcome [6] | outcome [7] | outcome [8]

Cc1nnsc1C(=O)Nc1cccc(-c2ccc(-c3nc4ccccc4[nH]3)cc2)c1
inactive: inhibition [2] 48% | inhibition [3] 0% | outcome [5] | outcome [6] | outcome [7] | outcome [8]
active: growth inhibition [1] 58% | growth inhibition [4] 100%

CN(c1ccc(NC(=O)Nc2cc(C(C)(C)C)on2)cc1)c1ccnc(NCCOC(=O)Nc2cc(C(C)(C)C)on2)n1
active: growth inhibition [1] 54% | inhibition [2] 59% | growth inhibition [4] 102%
inactive: inhibition [3] 4% | outcome [5] | outcome [6] | outcome [7] | outcome [8]

CCCc1cc(N2CCC(c3ccccc3)(N3CCCCC3)CC2)nc(Nc2ccc(OC)cc2)n1
inactive: growth inhibition [1] 28% | inhibition [2] 13% | inhibition [3] 1% | outcome [5] | outcome [6] | outcome [7] | outcome [8]
active: growth inhibition [4] 81%

Cc1ccc(-c2noc(=O)n2CC(=O)Nc2ccccc2-c2ccccc2)cc1
active: growth inhibition [1] 86% | growth inhibition [4] 100%
inactive: inhibition [2] -1% | inhibition [3] 2% | outcome [5] | outcome [6] | outcome [7] | outcome [8]

COc1ccc2nccc([C@@H](O)CN3CCC(NCc4cc5c(F)ccc(F)c5[nH]4)CC3)c2c1
active: growth inhibition [1] 67% | growth inhibition [4] 100%
inactive: inhibition [2] 29% | inhibition [3] 0% | outcome [5] | outcome [6] | outcome [7] | outcome [8]

CCCCCCCc1c(C)[nH]c2cccc(OC)c2c1=O
active: growth inhibition [4] 95%
inactive: growth inhibition [1] 47% | inhibition [2] 43% | inhibition [3] 0% | outcome [5] | outcome [6] | outcome [7] | outcome [8]

COc1ccc(CN2CCN(CCCCNC(=O)c3ccc(NC(=O)c4ccc(Cl)cc4)cc3)CC2)c(OC)c1
active: growth inhibition [4] 94%
inactive: growth inhibition [1] 0% | inhibition [2] 25% | inhibition [3] -6% | outcome [5] | outcome [6] | outcome [7] | outcome [8]

OCCN1CCN(Cc2cccc(-c3ccc(-c4nc5ccc(C(F)(F)F)cc5[nH]4)cc3)c2)CC1
inactive: inhibition [2] 19% | inhibition [3] -2% | outcome [5] | outcome [6] | outcome [7] | outcome [8]
active: growth inhibition [1] 85% | growth inhibition [4] 102%

O=C(NCCCCN1CCC(c2cccc3ccccc23)CC1)c1ccc(NC(=O)c2ccc(Cl)cc2)cc1
active: growth inhibition [4] 99%
inactive: growth inhibition [1] 39% | inhibition [2] 20% | inhibition [3] 2% | outcome [5] | outcome [6] | outcome [7] | outcome [8]

CCOC(=O)CNC(=O)N1CCN(C(=O)NCC(=O)OCC)CC1
inactive: growth inhibition [1] 0% | inhibition [2] -9% | inhibition [3] -2% | outcome [5] | outcome [6] | outcome [7] | outcome [8]
active: growth inhibition [4] 93%

CC(C)Oc1cc2c(cc1NS(=O)(=O)c1ccc(-c3ccc(Cl)cc3)cc1)CCN(C)CC2
inactive: inhibition [3] -3% | outcome [5] | outcome [6] | outcome [7] | outcome [8]
active: growth inhibition [1] 65% | inhibition [2] 100% | growth inhibition [4] 99%
